Results published in PubChem BioAssay (NCI).
Compounds without any hit were thinned out: in the full panel of roughly 83,000, 20% have a hit.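 Percent growth is the endpoint: 0 to 100 indicates growth inhibition (40 means 60% inhibition), 0 means no net growth, and negative values indicate cell death.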 Calls of active or inactive are those of the source. Rule for the calls: active = growth percent below 10; inactive = the rest.

tested on: MDA-MB-468 breast; assay: NCI-60 one-dose screen, 48 h (100 = growth as untreated, 0 = no growth, -100 = all killed); conditions: 10 µM unless noted

SMILES	growth
C=C(C)[C@@H]1CC[C@]2(C(=O)NCCCO)CC[C@]3(C)[C@H](CC[C@@H]4[C@@]5(C)CCCNC(C)(C)[C@@H]5CC[C@]43C)[C@@H]12	72.3% (inactive)
O=Cc1ccc(O)c(O)c1	93.4% (inactive)
CC1(C)CC(=O)C2=C(C1)OC(C(=O)c1ccccc1)C2c1cccc(Oc2ccccc2)c1 (stereo unspecified)	33% (inactive)
Cc1ccc(C=C2C(=O)NC(=O)NC2=O)cc1	108% (inactive)
COc1cc(Cn2cc3c(c2)-c2oncc2CC3)cc(OC)c1OC	-17.1% (active)
COc1nc(N(C)O)nc(N(C)O)n1	29.4% (inactive)
Clc1ccc2c(c1)NC1(CCSc3ccccc31)n1nccc1-2 (stereo unspecified)	106% (inactive)
C=CCCCCCCCCC(=O)OC(C)C	97.5% (inactive)
O=C(Nc1ccc(-n2ccc3c(NC(=O)c4ccccc4)ncnc32)cc1)c1ccc(Cl)c(C(F)(F)F)c1	-5.36% (active)
CCC12CCC3c4ccc(O)cc4CCC3C1CC(O)C2O (stereo unspecified)	58.4% (inactive)
CC(=O)N1CCN(CCNC(=O)n2cc(-c3ccncc3)c(-c3ccc(O)c(Cl)c3)n2)CC1	112% (inactive)
CCN(C(=O)N1CCN(c2cc3c(cc2F)c(=O)c(C(=O)O)cn3C2CC2)CC1)c1nc(-c2ccc(Cl)cc2)cs1	-2.66% (active)
O=[n+]1c2ccccc2n([O-])c2cc(Cl)ccc21	-15.4% (active)
CCOC(=O)c1cc(/C=C/c2ccc(Cl)cc2Cl)on1	37.6% (inactive)
CN1C(=O)N(C)C2C1NN=c1s/c(=C\c3ccccn3)c(=O)n12 (stereo unspecified)	88.8% (inactive)
C=C1c2c(C)nn(-c3ccc(C#CCOC4OC(CO)C(O)C(O)C4O)cc3)c2N(C)C23C[C@H]1C1(C)c4c(C)nn(-c5ccc(C#CCOC6OC(CO)C(O)C(O)C6O)cc5)c4N(C)C(C)(C[C@H]12)C3 (stereo partly specified)	-16.4% (active)
COc1cc(Cn2c(SCC(=O)Nc3cc(OC)c(OC)c(OC)c3)nc3ccccc3c2=O)cc(OC)c1OC	72.7% (inactive)
COC(=O)c1ccc(NC2=C(Cl)C(=O)c3nc(C)ccc3C2=O)cc1	56% (inactive)

SMILES	growth
COc1ccc2c(c1)c(-c1nn3cc(-c4cccs4)nc3s1)cn2C	71.5% (inactive)
CC(=O)NC(C)(C)C(=O)N1CCC[C@H]1C(=O)NC(C)(C)C(=O)N[C@@H](C)C(=O)NC(C)(C)C(=O)N[C@@H](C)C(=O)N[C@@H](CCC(N)=O)C(=O)NC(C)(C)C(=O)N[C@H](C(=O)NC(C)(C)C(=O)NCC(=O)N[C@@H](CC(C)C)C(=O)NC(C)(C)C(=O)N1CCC[C@H]1C(=O)N[C@H](C(=O)NC(C)(C)C(=O)NC(C)(C)C(=O)N[C@@H](CCC(N)=O)C(=O)N[C@@H](CCC(N)=O)C(=O)N[C@H](CO)Cc1ccccc1)C(C)C)C(C)C	3.71% [4.25 µM] (active)
CCc1ccc(-c2nnc(COc3ccc(-c4nc5ccccc5[nH]4)cc3OC)o2)cc1	86.9% (inactive)
CCN(CC)CCCCCCCNc1c2ccc(Cl)cc2nc2ccc(OC)cc12	-86.6% (active)
Cc1ccc(S(=O)(=O)Nc2ccc(Cl)cc2)cc1	107% (inactive)
C/C=C/C1=CN2C(=O)c3cc(OC4OC(C)C(NC)C(C)(O)C4O)c(C)cc3N=C[C@@H]2C1 (stereo partly specified)	-52.9% (active)
Clc1ccc(Cn2cc(-c3nc4ccc(Br)nc4n3Cc3ccc(Cl)cc3)c3cccnc32)cc1	60.7% (inactive)
O=C1NC(=C(Cl)Cl)/C(=N/S(=O)(=O)N2CCCCC2)N1	-38% (active)
COc1cc2nc(-c3ccc(Cl)cc3)cc(OCCCN3CCCC3)c2cc1OC	43.5% (inactive)
Cc1cc(C)c(N2C(=O)CC(Sc3ccccc3N)C2=O)c(C)c1 (stereo unspecified)	45.6% (inactive)
O=C(NN=C1CCCCC1)C(=O)NN=C1CCCCC1	113% (inactive)
Cc1ccc(-c2ccc(Nc3ccccc3)nn2)cc1S(N)(=O)=O	64% (inactive)
COc1ccc2c(c1)N(CCO)C1=C(C(=O)OC1)C2c1cccc(F)c1 (stereo unspecified)	7.89% (active)
N#Cc1c(-c2ccc(F)cc2)cc(-c2cccc(Cl)c2)[nH]c1=O	81.4% (inactive)
N=C(N)c1ccc(-c2ccc(-c3ccc(Cl)cc3Cl)s2)cc1	-57.1% (active)
C=CCN(C)C	102% (inactive)
O=C(Nc1ccccc1)c1sc(-c2cccc(C(F)(F)F)c2)cc1O	92.3% (inactive)
CC(C)NS(=O)(=O)c1cccc(-c2ccc3c(=O)n(CCCN)c4c(c3c2)C(=O)c2ccccc2-4)c1	111% (inactive)
